Test results reported in PubChem BioAssay.
The source made the active and inactive calls.

Assays:
[1] = tested on: Human papillomavirus type 1a protein E7 (residues 44-93); experiment: small molecules binding HPV E7 44-93 – biochemical, small-molecule microarray, residues 44-93, 635 nm fluorescence, primary screen (AID 1108); conditions: fluorescence 635 nm, higher = more signal;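 further: E7 fragment applied at 1 µg/mL in TBST for 1 h at 4 C; score combines spot fluorescence with its signal to noise ratio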
[2] = hepatitis C replication reporter changes, two-sided – Huh7 cells, luciferase reporter, HCV replication inhibitor project, primary screen (AID 1109); conditions: Huh7 HCV replicon luciferase reporter, 48 h; higher = more signal;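 further: huh7 hepatoma cells harbouring a luciferase neomycin HCV replicon reporter; luciferase luminescence as measure of HCV replicon replication; test concentration not given here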
[3] = molecular target: Left-right determination factor 2 (Homo sapiens) (UniProt O00292); experiment: small molecules binding LEFTY2 protein – biochemical, small-molecule microarray, 635 nm fluorescence scan, primary screen (AID 1110); conditions: higher = more signal
Left-right determination factor 2 (Homo sapiens), sequence (O00292 whole entry, looked up): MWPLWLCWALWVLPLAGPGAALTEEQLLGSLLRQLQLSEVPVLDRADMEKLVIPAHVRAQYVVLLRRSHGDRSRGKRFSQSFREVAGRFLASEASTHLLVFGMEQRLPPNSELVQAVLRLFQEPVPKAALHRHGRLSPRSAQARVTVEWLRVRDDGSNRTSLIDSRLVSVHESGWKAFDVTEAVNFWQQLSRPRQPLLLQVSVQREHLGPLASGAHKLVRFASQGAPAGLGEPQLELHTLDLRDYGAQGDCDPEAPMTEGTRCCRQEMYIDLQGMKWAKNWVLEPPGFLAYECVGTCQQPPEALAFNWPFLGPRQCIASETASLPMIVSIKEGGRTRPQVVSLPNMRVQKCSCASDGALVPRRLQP

[4] = molecular target: Calmodulin-1 (Homo sapiens) (UniProt P0DP23); experiment: small molecules binding calmodulin-1 with EGTA – biochemical, small-molecule microarray, Cy5-labelled CALM1, profiling panel (AID 1111); conditions: Cy5-CALM1 binding fluorescence, higher = more signal;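 further: labelled calmodulin applied in Tris saline Tween buffer holding calcium plus EGTA and DTT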
[5] = molecular target: Calmodulin-1 (Homo sapiens) (UniProt P0DP23); experiment: small molecules binding Ca-loaded calmodulin-1 – biochemical, small-molecule microarray, Cy5-labelled CALM1, plus calcium, artefact control for SMM control-protein annotation, profiling panel (AID 1112); conditions: Cy5-CALM1 binding fluorescence, higher = more signal;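 further: score merges spot fluorescence with signal to noise from triplicate slides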
[6] = probe aWnt5a binding to arrayed compounds – biochemical, biotinylated probe, 635/667 nm fluorescence, primary screen (AID 1113); conditions: small-molecule microarray, higher = more signal;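 further: score merges 667 nm fluorescence intensity with signal-to-noise per printed feature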
[7] = probe aShh binding to arrayed compounds – biochemical, biotinylated probe, 635/667 nm fluorescence, primary screen (AID 1114); conditions: small-molecule microarray, higher = more signal;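 further: probe is biotin-labelled aShh protein from a stem cell growth factor screen; measures binding of labelled protein to compounds printed on the slide; score merges feature fluorescence at 667 nm with signal-to-noise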
[8] = probe aNog binding to arrayed compounds – biochemical, biotinylated probe, 635/667 nm fluorescence, primary screen (AID 1115); conditions: small-molecule microarray, higher = more signal;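 further: probe is biotinylated aNog protein used at 0.15 µg/mL for 1 h at 4 C; z-score combines 667 nm fluorescence of each spot with its signal to noise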
[9] = molecular target: Torsin-1A-interacting protein 1 (Homo sapiens) (UniProt Q5JTV8); experiment: compound microarray binding of lysate hLAP1 – cell lysate, small-molecule microarray, COS7 lysate, 635/667 nm fluorescence, primary screen (AID 1116); conditions: 635 nm fluorescence, higher = more signal
Torsin-1A-interacting protein 1 (Homo sapiens), sequence (Q5JTV8 whole entry, looked up): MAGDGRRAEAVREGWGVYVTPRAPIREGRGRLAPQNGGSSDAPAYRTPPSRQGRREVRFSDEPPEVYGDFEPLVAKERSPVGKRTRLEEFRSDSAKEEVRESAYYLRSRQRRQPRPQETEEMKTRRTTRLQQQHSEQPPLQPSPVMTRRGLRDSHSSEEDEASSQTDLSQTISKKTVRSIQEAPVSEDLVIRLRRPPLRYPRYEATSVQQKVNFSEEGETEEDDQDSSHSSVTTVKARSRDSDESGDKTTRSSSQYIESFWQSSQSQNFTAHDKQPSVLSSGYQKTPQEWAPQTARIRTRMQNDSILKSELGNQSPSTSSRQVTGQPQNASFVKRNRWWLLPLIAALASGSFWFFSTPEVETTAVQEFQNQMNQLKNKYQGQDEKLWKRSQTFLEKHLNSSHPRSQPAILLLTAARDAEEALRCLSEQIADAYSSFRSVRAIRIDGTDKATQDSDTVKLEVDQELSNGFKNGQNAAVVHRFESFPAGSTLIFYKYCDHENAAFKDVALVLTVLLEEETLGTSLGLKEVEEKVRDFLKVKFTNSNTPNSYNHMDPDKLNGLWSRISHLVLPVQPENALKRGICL

[10] = molecular target: Alpha-bungarotoxin (Bungarus multicinctus) (UniProt P60615); experiment: compounds binding labelled alpha-BTX control protein – biochemical, small-molecule microarray, Alexa647 label, 635/667 nm fluorescence, artefact control for SMM control protein annotation, profiling panel (AID 1117); conditions: alpha-BTX-A647 binding fluorescence, higher = more signal
Alpha-bungarotoxin (Bungarus multicinctus), sequence (P60615 whole entry, looked up): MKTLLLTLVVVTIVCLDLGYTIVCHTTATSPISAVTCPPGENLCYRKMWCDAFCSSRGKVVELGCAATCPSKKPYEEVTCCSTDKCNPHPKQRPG

Albumin (Bos taurus) = Albumin (Bos taurus) (UniProt P02769); experiment: compounds binding labelled BSA control protein – biochemical, small-molecule microarray, Alexa647 label, 635/667 nm fluorescence, artefact control for SMM control protein annotation, profiling panel (AID 1118); conditions: BSA-A647 binding, fluorescence 635 nm, higher = more signal;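 further: score merges 667 nm emission intensity and signal-to-noise per printed compound spot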
Albumin (Bos taurus), sequence (P02769 whole entry, looked up): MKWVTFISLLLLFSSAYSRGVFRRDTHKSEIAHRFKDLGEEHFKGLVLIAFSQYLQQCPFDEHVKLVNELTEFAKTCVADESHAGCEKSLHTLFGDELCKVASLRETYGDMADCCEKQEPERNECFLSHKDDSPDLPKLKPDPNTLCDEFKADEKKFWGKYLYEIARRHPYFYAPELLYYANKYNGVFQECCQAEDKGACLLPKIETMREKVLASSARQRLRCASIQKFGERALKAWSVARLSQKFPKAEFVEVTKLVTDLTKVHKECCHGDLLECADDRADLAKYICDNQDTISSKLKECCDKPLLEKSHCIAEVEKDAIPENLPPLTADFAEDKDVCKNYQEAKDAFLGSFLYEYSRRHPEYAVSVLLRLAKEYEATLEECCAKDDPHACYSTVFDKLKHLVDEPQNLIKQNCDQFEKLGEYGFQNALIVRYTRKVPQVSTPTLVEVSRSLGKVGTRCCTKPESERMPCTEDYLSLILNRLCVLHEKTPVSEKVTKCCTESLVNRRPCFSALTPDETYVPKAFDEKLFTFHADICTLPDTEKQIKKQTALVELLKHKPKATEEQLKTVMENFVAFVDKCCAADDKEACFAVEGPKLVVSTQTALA

[11] = probe aXIP binding to arrayed compounds – biochemical, NeuroSMM set, 635/667 nm fluorescence, primary screen (AID 1119); conditions: small-molecule microarray, higher = more signal, called active from +8 up or from −8 down;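 further: probe is the protein aXip251-270 applied at 1 µg/mL to compound-printed slides; binding of probe to printed compounds measured as 667 nm fluorescence plus signal to noise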
[12] = probe aNOTCH3 binding on compound microarray – biochemical, small-molecule microarray, 635/667 nm fluorescence, primary screen (AID 1120); conditions: higher = more signal;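 further: probe is a biotin-tagged antibody raised against NOTCH3 rather than NOTCH3 protein; score merges spot fluorescence near 667 nm with spot signal to noise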
[13] = probe aNOTCH2 binding on compound microarray – biochemical, small-molecule microarray, 635/667 nm fluorescence, primary screen (AID 1121); conditions: higher = more signal;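 further: score merges feature fluorescence read at 667 nm with its signal to noise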
[14] = molecular target: Carbonic anhydrase 2 (Homo sapiens) (UniProt P00918); experiment: compounds binding carbonic anhydrase 2 – biochemical, small-molecule microarray, Alexa647-labelled CAII, profiling panel (AID 1122); conditions: CAII-A647 binding fluorescence, higher = more signal
[15] = COS7 lysate on small-molecule microarray, probe aHis, 635 nm (AID 1123); conditions: COS7 cell lysate, fluorescence, higher = more signal;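 further: z-score combines 667nm fluorescence intensity with signal-to-noise per printed compound spot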
[16] = probe aLAP1 signal on lysate-treated microarray – cell lysate, small-molecule microarray, COS7 lysate, primary screen (AID 1124); conditions: probe aLAP1, fluorescence, higher = more signal;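 further: lysate comes from COS7 cells expressing LAP1 and is applied at 0.3 µg/mL; score merges spot fluorescence near 667 nm with signal-to-noise over triplicate slides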
Sam68 (KHDRBS1) = experiment: compounds binding KHDRBS1 protein – biochemical, small-molecule microarray, 635 nm fluorescence, primary screen (AID 1125); conditions: higher = more signal;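 further: score merges 667 nm channel intensity with signal to noise over triplicate slides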
[17] = tested on: Chordin-like protein 2 (CHRDL2); experiment: compounds binding chordin-like 2 – biochemical, small-molecule microarray, 635 nm fluorescence, primary screen (AID 1126); conditions: fluorescence 635 nm, higher = more signal;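 further: printed compound slides probed with Chrdl2 protein at 4 µg/mL for 1 h at 4 C; score merges 667 nm emission intensity with signal to noise over three replicate slides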
[18] = molecular target: Concanavalin-A (Canavalia ensiformis) (UniProt P02866); experiment: compounds binding concanavalin A lectin – biochemical, small-molecule microarray, Alexa647 label, 635 nm, artefact control for SMM control protein annotation, primary screen (AID 1127); conditions: ConA-A647 binding fluorescence, higher = more signal;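 further: z combines 667 nm emission intensity with signal-to-noise across three replicate slides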
Concanavalin-A (Canavalia ensiformis), sequence (P02866 whole entry, looked up): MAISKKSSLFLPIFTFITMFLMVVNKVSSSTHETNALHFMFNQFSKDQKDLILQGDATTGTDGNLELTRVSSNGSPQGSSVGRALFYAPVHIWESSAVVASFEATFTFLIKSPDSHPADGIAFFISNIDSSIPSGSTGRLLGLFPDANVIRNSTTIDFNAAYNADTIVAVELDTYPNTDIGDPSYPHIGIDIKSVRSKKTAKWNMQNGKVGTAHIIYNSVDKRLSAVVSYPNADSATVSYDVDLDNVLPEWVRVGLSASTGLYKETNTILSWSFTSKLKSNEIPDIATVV

SMILES	composite z-score [1]	z-score [2]	composite z-score [3]	composite z-score [4]	composite z-score [5]	composite z-score [6]	composite z-score [7]	composite z-score [8]	composite z-score [9]	composite z-score [10]	composite z-score (Albumin (Bos taurus))	composite Z-score [11]	composite z-score [12]	composite z-score [13]	composite z-score [14]	composite z-score [15]	composite z-score [16]	composite z-score (Sam68 (KHDRBS1))	composite z-score [17]	composite z-score [18]
CCCNC(=O)[C@@]1(c2ccc([N+](=O)[O-])cc2)CC(=O)N(C2CCCCC2)[C@@H]1c1ccc(CO)cc1	1.5	-0.887	0.357	0.653	-0.0681	-0.0285	0.446	-0.0216	1.2	0.764	0.0308	0.173 (inactive)	0.135	-0.0406	0.66	2.01	0.999	1.25	0.19	0.95
CC(=O)NCCCC[C@@H]1NC(=O)[C@@H]2C[C@H](C(=O)NCCCC[N+](C)(C)C)[C@H](c3ccc(O)cc3)N2C1=O	0.364	-0.307	1.35	-0.206	0.32	-0.0758	0.366	0.33	1.06	1.57	-0.763	0.0463 (inactive)	0.271	-0.0467	0.514	1.18	-0.111	1.29	1.35	1.16
C[N+](C)(C)CCCCCCNC(=O)[C@H]1C[C@H]2C(=O)NCC(=O)N2[C@H]1c1ccc(O)cc1	1.34	1.4	1.03	0.14	-1.16	-0.0846	0.21	-0.507	-0.489	0.713	-0.0386	1.17 (inactive)	-0.114	-0.149	0.422	1.21	0.255	1.12	0.856	0.758
COc1ccc(C#Cc2ccc3c(c2)[C@]2(C(=O)N3)[C@H](c3ccc(O)cc3)N3[C@H](c4ccccc4)[C@H](c4ccccc4)OC(=O)[C@H]3[C@@H]2C(=O)O)cc1	1.19	-0.327	-0.172	0.69	0.805	0.0293	-0.315	1.49	0.684	-0.0251	0.496	0.708 (inactive)	0.277	0.163	0.614	1.23	0.483	0.964	0.111	0.868
COC(=O)[C@@]1(Cc2ccc(F)cc2)[C@H]2c3cc(C(=O)N(C)C)n(Cc4cc(F)cc5c4OCOC5)c3C[C@H]2CN1C(=O)c1ccccc1	1.41	-1.81	0.011	1.68	0.0074	-0.001	0.0856	0.468	0.822	1.04	1.07	-0.199 (inactive)	0.24	0.105	0.376	2.97	0.271	1.33	-0.535	1.04
CCCCCCc1nc(C2CC2)cc2c1[Si](C(C)C)(C(C)C)O[C@H]2c1ccccc1	-1.1	-0.0742	0.359	-0.806	-0.852	-0.154	-0.157	-0.422	-0.186	-0.271	-0.948	-0.228 (inactive)	-0.0647	-0.126	-0.324	-0.724	0.649	-0.698	0.21	0.327
CCOC(=O)c1ccc(NC(=O)O[C@H]2[C@H](OC(=O)Nc3ccc4c(c3)OCO4)[C@@H](OC(=O)Nc3ccc4c(c3)OCO4)[C@@H](OC)O[C@@H]2CO)cc1	1.27	1.5	0.48	0.517	-0.393	0.0321	-0.0664	1.08	1.52	0.908	0.862	0.805 (inactive)	0.291	-0.0226	0.516	2.56	0.535	1.31	0.0612	1.14
C=C(C)[C@@H]1CC=C(C(O)C2C=CC3C(=O)N(c4ccccc4)C(=O)C3N2Nc2ccccc2F)CC1 (stereo not given in full)	1.46	-0.0769	0.341	1.41	0.797	0.0003	-0.0858	1.4	1.04	1.19	0.956	0.117 (inactive)	0.466	-0.0467	0.747	3.08	-0.102	1.34	0.0095	1.13
CCOC(=O)C[C@H]1[C@H](OC(=O)Cc2ccc3c(c2)OCO3)[C@@H](NC(=O)CC(C)C)c2cc(OCCCO)ccc2N1C(=O)Cc1ccc(OC)cc1	0.479	-0.948	0.073	-0.221	-0.361	-0.012	-0.138	-0.25	0.466	1.03	0.779	-0.867 (inactive)	-0.0328	-0.0288	0.0138	0.775	0.166	0.282	-0.226	-0.622
C=CCC(OC(C)=O)[C@@H]1[C@@H](N(Cc2cccc3ccccc23)C(=O)Cc2ccc(OC)cc2)c2cc(OCCCO)ccc2N1C(=O)c1ccc2ccccc2n1 (stereo not given in full)	0.26	-0.043	0.172	0.0729	0.259	0.0132	-0.17	-0.456	0.307	0.472	0.249	0.397 (inactive)	0.0224	-0.0515	0.189	0.979	0.449	0.404	0.173	-0.212
[N-]=[N+]=Nc1ccccc1[C@H]1OC(c2ccc(OCCCO)cc2)=N[C@@]1(Cc1ccccc1)C(=O)N1CCCCC1	1.45	-2.13	0.346	1.53	0.735	0.299	0.204	1.28	2.12	1.53	0.899	0.498 (inactive)	0.369	0.208	0.38	2.36	0.19	1.13	0.618	1.19
